Data from PubChem BioAssay (Tox21).
Inconclusive results are not listed. A number with no mark means an inactive call. Activity calls are given as the source filed them. The call rests on the fitted dose curve; in most records, active means well fitted inhibition curve with a large enough effect in the signal ratio in the repeat runs (not every such curve was filed as active); inconclusive means weak or mixed curves, or effect the other way; inactive means no such curve, though single readings can be large or run the other way; the % refers to the signal ratio.

Biological target: Peroxisome proliferator-activated receptor delta (Homo sapiens) (UniProt Q03181)
Experiment: qHTS assay to identify small molecule antagonists of the peroxisome proliferator-activated receptor delta (PPARd) signaling pathway (AID 743215);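 further: cells stimulated with agonist L165041 at 300 nM final during compound exposure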
Settings: HEK293H PPARd-UAS-bla, beta-lactamase FRET ratio, antagonist, 17 h; series mostly up to 62 µM; ratio activity, negative = inhibition: at the top concentration
Text: U.S. Tox21 Program National Center for Advancing Translational Sciences [NCATS] NIH Chemical Genomics Center [NCGC] U.S. Environmental Protection Agency [EPA] National Institutes of Environmental Health Sciences [NIEHS] National Toxicology Program [NTP] U.S. Food and Drug Administration [FDA] Tox21 Assay Overview: The peroxisome proliferator-activated receptors (PPARs) are lipid-activated transcription factors of the nuclear receptor superfamily with three distinct subtypes namely PPAR alpha, PPAR delta (PPARd) and PPAR gamma. All these subtypes heterodimerizes with Retinoid X receptor (RXR) and have different physiological functions. […] To identify the compounds that inhibit PPAR-delta signaling, GeneBLAzer PPAR delta UAS-bla HEK293H cell line (Invitrogen, Carlsbad, CA, USA) containing a beta-lactamase reporter gene under the control of an Upstream Activator Sequence (UAS) was used to screen the Tox21 compound library.
Tox21 Assay Protocol Summary: PPARd-bla cells were dispensed at 3000 cells/5uL/well in 1536-well black wall/clear bottom plates using a Multidrop Combi (Thermo Fisher Scientific, Waltham, MA) dispenser. After the assay plates were incubated at 37 C and 5% CO2 for 5 h, 23 nL of compounds dissolved in DMSO, positive controls or DMSO only was transferred to the assay plate by a Pintool station (Kalypsys, San Diego, CA), followed by addition of 1ul L165041 (300 nM, final concentration in the wells). The assay plates were incubated at 37 C for 17 h, and then 1 uL of LiveBLAzerTM B/G FRET substrate was added using a Bioraptr Flying Reagent Dispenser (FRD) workstation (Beckman Coulter, Indianapolis, IN, USA). The assay plates were incubated at room temperature for 2 h and fluorescence intensity was measured by an Envision plate reader (PerkinElmer, Shelton, CT).
On the % scale 0 is the no-effect control and ±100 the full control effect.

Peroxisome proliferator-activated receptor delta (Homo sapiens), sequence (Q03181 whole entry, looked up): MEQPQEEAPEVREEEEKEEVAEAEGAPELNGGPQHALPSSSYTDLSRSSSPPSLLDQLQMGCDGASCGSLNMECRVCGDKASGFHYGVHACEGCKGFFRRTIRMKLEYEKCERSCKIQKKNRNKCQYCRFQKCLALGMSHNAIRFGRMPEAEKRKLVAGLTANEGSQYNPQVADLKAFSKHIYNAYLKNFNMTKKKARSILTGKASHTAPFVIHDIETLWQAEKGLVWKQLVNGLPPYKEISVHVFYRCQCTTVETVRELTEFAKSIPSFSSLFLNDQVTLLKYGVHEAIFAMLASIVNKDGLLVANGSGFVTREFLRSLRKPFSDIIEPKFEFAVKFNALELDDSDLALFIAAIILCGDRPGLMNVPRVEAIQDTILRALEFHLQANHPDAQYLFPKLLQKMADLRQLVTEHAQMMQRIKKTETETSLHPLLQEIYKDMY

Row | Compound | outcome | ratio activity, negative = inhibition
1 | C[C@]12CC[C@@H]3c4ccc(O)cc4CC[C@H]3[C@@H]1C[C@@H](O)[C@@H]2O | inactive | 
2 | Nc1nc(N)nc(-c2ccccc2)n1 | inactive | 
3 | CSc1ccc(Cl)cc1 |  | -8.68%
4 | Cc1ccc(C(C)C)c(O)c1 | inactive | 
5 | COc1ccc(CCC(C)=O)cc1 | inactive | 
6 | CC1(C)CC(N)CC(C)(CN)C1 (stereo not given) | inactive | 
7 | CC(C)c1cccc(C(C)C)c1 | inactive | 
8 | O=C1c2ccccc2CCc2ccccc21 | inactive | 
9 | CC(=O)CC(C)(C)O | inactive | 
10 | CCNC(=S)NCC | inactive | 
11 | Cc1ccc2ncccc2c1 |  | 14.7%
12 | C[C@]12CCC(=O)C=C1CC[C@@H]1[C@@H]2[C@@H](O)C[C@@]2(C)[C@H]1CC[C@]2(O)C(=O)CO |  | 17.4%
13 | CC1(C)S[C@@H]2[C@H](NC(=O)COc3ccccc3)C(=O)N2[C@H]1C(=O)O |  | -2.24%
14 | CC(C)OC(=O)COc1ccc(Cl)cc1Cl | inactive | 
15 | O=[N+]([O-])c1ccc2nc[nH]c2c1 | inactive | 
16 | O=c1[nH]cnc2[nH]ncc12 |  | -3.89% [at 80.4 µM]
17 | N[C@H](Cc1c[nH]c2ccccc12)C(=O)O | inactive | 
18 | COc1ccc(C)cc1N | inactive | 
19 | CCCCCCC=O | inactive | 
20 | CC(CCl)OP(=O)(OC(C)CCl)OC(C)CCl (stereo not given) |  | -7.28%

Row | Compound | outcome | ratio activity, negative = inhibition
21 | N#Cc1ccccc1 | inactive | 
22 | C=CC(C)CCCC(C)(C)O (stereo not given) | inactive | 
23 | CN/C(=C\[N+](=O)[O-])NCCSCc1csc(CN(C)C)n1 | inactive | 
24 | COCCCN | inactive | 
25 | CC(C)(Oc1ccc(CCNC(=O)c2ccc(Cl)cc2)cc1)C(=O)O |  | 8.72%
26 | C=Cc1ccc(C)cc1 | inactive | 
27 | CCCCCCCCCCCCCCCCO |  | 1.6%
28 | COCCOC(=O)c1ccccc1C(=O)OCCOC |  | 1.37% [at 80.4 µM]
29 | Clc1ccccn1 | inactive | 
30 | COc1ccccc1OCC(O)CO (stereo not given) | inactive | 
31 | CCNc1ccccc1 | inactive | 
32 | CC(=O)c1ccc(O)cc1 |  | -0.067%
33 | CCCCOC(=O)c1ccc(N)cc1 | inactive | 
34 | C=C(C)C(=O)OCC(C)C | inactive | 
35 | O=C1C(c2[nH]c3ccccc3c2O)=Nc2ccccc21 | inactive | 
36 | Cc1ccc([N+](=O)[O-])cc1S(=O)(=O)O |  | 10.8%
37 | O=C(O)c1ccccc1C(=O)O | inactive | 
38 | CCOCC(=O)O | inactive | 
39 | CC(C)CC(=O)CC(C)CC(C)C (stereo not given) | inactive | 
40 | O=C(OCC1CCC2OC2C1)C1CCC2OC2C1 (stereo not given) | inactive | 
